Records with an inconclusive call do not appear. A call without a number means that no potency is given here. The source made the active and inactive calls. The call rests on the fitted dose curve; in most records, active means well fitted curve in the direction sought with a large enough effect in the repeat runs; inconclusive means weak or mixed curves; inactive means no such curve, though single readings can be large; an effect the other way counts as inactive or inconclusive.
Assay: Caspase-3/7 induction in CHO-K1 cells by small molecules, qHTS assay (AID 1346980); further: nearly all actives have a fitted effect of over 15% in size
Settings: CHO-K1 caspase-3/7 induction, Caspase-Glo luminescence, 17 h; series mostly up to 92.4 µM
Procedure, shortened: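 Wild-type cells were seeded at 1,500 per well and settled 5 hr at 37 C, 5% CO2, then exposed to DMSO-dissolved compounds for 17 hr. Caspase-Glo 3/7 reagent was added, and luminescence was read after 30min at room temperature.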

Row | Compound | Potency | caspase-3/7 activation
1 | COC(=O)c1cc(Cl)ccc1[N+](=O)[O-] | inactive | –
2 | Cc1cc(N)n(-c2ccccc2)n1 | inactive | –
3 | CC(C)=CCCC(C)C=O (stereo not given) | inactive | –
4 | O=C(O)c1ccc2c(c1)nc(C(=O)NC1CCN(C3CC3)CC1)n2Cc1cc(-c2ccc(Cl)s2)on1 | – | 9.35% [at 19 µM] (inactive)
5 | O=C(O)c1ccc2cc(O)ccc2c1 | inactive | –
6 | O=C1c2ccccc2C(=O)C1c1ccc2cc(S(=O)(=O)O)cc(S(=O)(=O)O)c2n1 | inactive | –
7 | COC(=O)/C=C/C(C)=C\C=C\C(C)=C\C=C\C=C(C)\C=C\C=C(C)\C=C\C(=O)O | inactive | –
8 | CC(=O)OCC(=O)[C@@]1(O)CC[C@H]2[C@@H]3CCC4=CC(=O)C=C[C@]4(C)[C@@]3(F)[C@@H](O)C[C@@]21C | inactive | –
9 | N#Cc1ccc(CC(=O)c2cccc(C(F)(F)F)c2)cc1 | inactive | –
10 | CC1(COc2ccc(CC3SC(=O)NC3=O)cc2)CCCCC1 (stereo not given) | inactive | –
11 | Cc1ccc2ccccc2c1[N+](=O)[O-] | inactive | –
12 | C[C@H]1C[C@H]2[C@@H]3CCC4=CC(=O)C=C[C@]4(C)[C@@]3(F)[C@@H](O)C[C@]2(C)[C@@]1(O)C(=O)COP(=O)(O)O | inactive | –
13 | CO[C@@H]1[C@@H](O[C@@H]2O[C@H](C)[C@@H](O[C@H]3C[C@@](C)(O)[C@@H](O)[C@H](C)O3)[C@H](N(C)C)[C@H]2O)[C@@H](CC=O)C[C@@H](C)[C@@H](O[C@@H]2CC[C@H](N(C)C)[C@@H](C)O2)/C=C/C=C/C[C@@H](C)OC(=O)C[C@H]1OC(C)=O | inactive | –
14 | O=C(N[C@@H](Cc1ccccc1)[C@@H](O)C(=O)N1C[C@@H](O)[C@@H](O)C1)c1cc2cc(Cl)ccc2[nH]1 | inactive | –
15 | CCC(C(=O)O)c1ccc(N2Cc3ccccc3C2=O)cc1 (stereo not given) | inactive | –
16 | O=[N+]([O-])c1ccc(Cl)cc1Cl | inactive | –

Assay: Caspase-3/7 induction in HepG2 cells by small molecules, qHTS cell viability counter screen (AID 1346981); further: nearly all actives have a fitted effect of over 30% in size; further: potency means the concentration at half of the fitted maximal effect
Settings: CellTiter-Fluor fluorescence, 17 h; series mostly up to 92.4 µM
Procedure, shortened: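 Treatment of HepG2 cells with DMSO-delivered compounds ran 16 hr at 37 C following a 5-hr pre-incubation of 2,000 cells/well. CellTiter-Fluor fluorescence, read after 1 hr, served as the viability measure in a qHTS format.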

Row | Compound | Potency | activity change, negative = cytotoxicity
17 | CC(C(=O)O)c1ccc2c(c1)Cc1cccnc1O2 (stereo not given) | inactive | –
18 | O=S(=O)(O)c1cc(Cl)c(Cl)cc1Cl | inactive | –
19 | C=CC(=O)NC(C)(C)C | inactive | –
20 | C=CC(C)(O)CC/C=C(/C)CCC=C(C)C (stereo not given) | inactive | –
21 | CCCCCO | inactive | –
22 | Cc1ccc(Cl)c(OCC(O)CNC(C)(C)C)c1 (stereo not given) | inactive | –
23 | CC(C)(C)c1cc(C=O)cc(C(C)(C)C)c1O | inactive | –
24 | C(/C=C/C=C/Nc1ccccc1)=Nc1ccccc1 | inactive | –
25 | CCCCCCCCCCCCCCCCCCCl | – | -0.332% [at 8.39 µM] (inactive)
26 | CCc1ccc(C(=O)C(C)CN2CCCCC2)cc1 (stereo not given) | inactive | –
27 | O=C(OCCOCCOCCOC(=O)c1ccccc1)c1ccccc1 | inactive | –
28 | O=C(O)CCc1nc2ccccc2[nH]1 | inactive | –
29 | CCc1c(C)[nH]c2c1C(=O)C(CN1CCOCC1)CC2 (stereo not given) | inactive | –
30 | c1ccc(CN(Cc2ccccc2)Cc2ccccc2)cc1 | inactive | –
31 | C[C@H](CN1CCCC1)C(=O)c1ccc(C(F)(F)F)cc1 | inactive | –
32 | C[C@]12CCC(=O)C=C1[C@@H]1C[C@@H]1[C@H]1[C@@H]3[C@@H]4C[C@@H]4[C@@]4(CCC(=O)O4)[C@@]3(C)CC[C@@H]12 | inactive | –
33 | CC(C)Oc1ccccc1O | inactive | –

Row | Compound | Potency | activity change, negative = cytotoxicity
34 | c1ccc(-c2ccc(-c3ccccc3)cc2)cc1 | – | 6.27% [at 19 µM] (inactive)
35 | COC(=O)c1cc(Cl)ccc1[N+](=O)[O-] | inactive | –
36 | Cc1cc(N)n(-c2ccccc2)n1 | inactive | –
37 | CC(C)=CCCC(C)C=O (stereo not given) | inactive | –
38 | O=C(O)c1ccc2c(c1)nc(C(=O)NC1CCN(C3CC3)CC1)n2Cc1cc(-c2ccc(Cl)s2)on1 | – | 3.23% [at 19 µM] (inactive)
39 | O=C(O)c1ccc2cc(O)ccc2c1 | inactive | –
40 | O=C1c2ccccc2C(=O)C1c1ccc2cc(S(=O)(=O)O)cc(S(=O)(=O)O)c2n1 | 33.1 µM (active) | –
41 | COC(=O)/C=C/C(C)=C\C=C\C(C)=C\C=C\C=C(C)\C=C\C=C(C)\C=C\C(=O)O | inactive | –
42 | CC(=O)OCC(=O)[C@@]1(O)CC[C@H]2[C@@H]3CCC4=CC(=O)C=C[C@]4(C)[C@@]3(F)[C@@H](O)C[C@@]21C | inactive | –
43 | N#Cc1ccc(CC(=O)c2cccc(C(F)(F)F)c2)cc1 | inactive | –
44 | CC1(COc2ccc(CC3SC(=O)NC3=O)cc2)CCCCC1 (stereo not given) | inactive | –
45 | Cc1ccc2ccccc2c1[N+](=O)[O-] | inactive | –
46 | C[C@H]1C[C@H]2[C@@H]3CCC4=CC(=O)C=C[C@]4(C)[C@@]3(F)[C@@H](O)C[C@]2(C)[C@@]1(O)C(=O)COP(=O)(O)O | inactive | –
47 | CO[C@@H]1[C@@H](O[C@@H]2O[C@H](C)[C@@H](O[C@H]3C[C@@](C)(O)[C@@H](O)[C@H](C)O3)[C@H](N(C)C)[C@H]2O)[C@@H](CC=O)C[C@@H](C)[C@@H](O[C@@H]2CC[C@H](N(C)C)[C@@H](C)O2)/C=C/C=C/C[C@@H](C)OC(=O)C[C@H]1OC(C)=O | inactive | –
48 | O=C(N[C@@H](Cc1ccccc1)[C@@H](O)C(=O)N1C[C@@H](O)[C@@H](O)C1)c1cc2cc(Cl)ccc2[nH]1 | inactive | –
49 | CCC(C(=O)O)c1ccc(N2Cc3ccccc3C2=O)cc1 (stereo not given) | inactive | –
50 | O=[N+]([O-])c1ccc(Cl)cc1Cl | inactive | –
